Only some compounds are listed: those with a hit (about 3.5% of all), similar ones and a draw of the others.
MITF primary = MITF inhibitors, primary screen, biochemical, AlphaScreen, human | Microphthalmia-associated transcription factor (Homo sapiens), O75030 | AlphaScreen MITF homodimerization, bead proximity signal | inhibition, % at 2.6 µM | hit rate 0.91% among 650,000 | AID 1259374, 2018; in the data active = inhibition above about 50%;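 note: 0% = vehicle wells with protein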
Target sequence (O75030 whole entry, looked up): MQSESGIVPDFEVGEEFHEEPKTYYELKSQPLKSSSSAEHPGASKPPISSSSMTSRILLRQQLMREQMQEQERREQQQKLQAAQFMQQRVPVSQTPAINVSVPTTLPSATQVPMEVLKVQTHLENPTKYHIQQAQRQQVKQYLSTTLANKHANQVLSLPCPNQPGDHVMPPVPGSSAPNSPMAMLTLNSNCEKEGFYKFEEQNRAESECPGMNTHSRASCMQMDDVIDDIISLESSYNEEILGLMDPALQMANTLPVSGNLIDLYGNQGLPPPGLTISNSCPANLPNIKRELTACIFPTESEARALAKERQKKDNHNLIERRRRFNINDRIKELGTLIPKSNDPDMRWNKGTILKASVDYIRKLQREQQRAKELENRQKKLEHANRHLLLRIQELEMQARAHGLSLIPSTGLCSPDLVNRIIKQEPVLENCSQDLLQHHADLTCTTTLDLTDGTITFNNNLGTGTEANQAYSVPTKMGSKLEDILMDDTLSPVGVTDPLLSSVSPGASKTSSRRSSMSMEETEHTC
GPR151 activ = activators of human GPR151, primary screen, cell-based, PathHunter beta-arrestin, luminescence; activation, % at 11.2 µM; hit rate 1% among 650,000; G-protein coupled receptor 151 (Homo sapiens), Q8TDV0; PathHunter beta-arrestin GPR151 cells; in the data active = activation above about 4.9%;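 note: 0% = median of compound wells and 100% = cells with positive control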
FBW7 activator = FBW7 E3 ligase activators, primary screen, biochemical, AlphaScreen, human | AlphaScreen FBW7–phospho-cyclin E peptide binding, activator screen | normalized activity (activation), % at 26.1 µM | hit rate 0.13% among 650,000; in the data active = normalized activity above about 1.9%;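 note: purified mutant Fbw7 with reduced substrate affinity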
TEAD-YAP block = TEAD-YAP interaction inhibition, primary screen, TEAD-YAP interaction inhibitor project, luminescence, HEK-TIYL cells; TEAD-Gal4/YAP UAS-luciferase luminescence; inhibition, % at 9.12 µM; hit rate 1.4% among 640,000; in the data active = inhibition above about 32%;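 note: 0% = median of test compound wells and 100% = reference inhibitor wells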
Active calls of the source: *.

`COc1cccc(/C=N/Nc2nc3ccccc3nc2C)c1O` gave MITF primary -92, GPR151 activ -1, FBW7 activator 0 and TEAD-YAP block 63*.
`COc1ccc(NC2CC(=O)N(c3ccc(OC)cc3)C2=O)cc1` (stereo unspecified) gave MITF primary -5, GPR151 activ -2, FBW7 activator 0 and TEAD-YAP block 0.
For CC1C/C(=C/c2ccncc2)C(=O)/C(=C/c2ccncc2)C1 (stereo unspecified) the results were MITF primary -3, GPR151 activ 1, FBW7 activator 0 and TEAD-YAP block 94*.
`CN(CC(=O)N1CCc2ccccc21)S(=O)(=O)c1cccc2cnccc12` gave MITF primary 16, GPR151 activ 0, FBW7 activator 0 and TEAD-YAP block 34*.
CC1=CC(C)(C)N2C(=O)C(=O)c3cc(OC(=O)COc4ccccc4)cc1c32 was read as MITF primary 10, GPR151 activ -1, FBW7 activator 0 and TEAD-YAP block 62*.
CN(C)c1ccc2sc(SCC(=O)c3ccccc3)nc2c1 was read as MITF primary 12, GPR151 activ -2, FBW7 activator 0 and TEAD-YAP block -58.
COc1ccc(-n2ncc3c(Nc4ccc(F)cc4)ncnc32)cc1 was read as MITF primary 0, GPR151 activ 4, FBW7 activator 0 and TEAD-YAP block -2.
Clc1ccc2nc(N3N=C(c4cccs4)CC3c3ccc(Br)cc3)nc(-c3ccccc3)c2c1 (stereo unspecified) was read as MITF primary 0, GPR151 activ 1, FBW7 activator 0 and TEAD-YAP block 7.
Screening O=C(NN=C1CCCCC1)c1cc2ccccc2cc1O returned MITF primary 0, GPR151 activ -1, FBW7 activator 1 and TEAD-YAP block 4.
For Cc1c(C(=O)Nc2ccc(I)cc2)cccc1[N+](=O)[O-] the results were MITF primary 5, GPR151 activ 0, FBW7 activator 0 and TEAD-YAP block -23.
N#Cc1cc(-c2ccnc(Nc3ccc(N4CCC(O)CC4)cc3)n2)cc(N2CCOCC2)c1 was read as MITF primary 13, GPR151 activ 0, FBW7 activator 0 and TEAD-YAP block 47*.
Screening CCOc1ccc(Nc2nc(-c3c(C)nc4sccn34)cs2)cc1 returned MITF primary 10, GPR151 activ -1, FBW7 activator 0 and TEAD-YAP block 61*.
For CCc1c(Cc2[nH]c(C)c(C(C)=O)c2C)[nH]c(C(=O)O)c1C the results were MITF primary -146, GPR151 activ -2, FBW7 activator 15* and TEAD-YAP block 8.
Screening CC(C)(C)c1ccc(C(=O)Nc2sccc2C(N)=O)cc1 returned MITF primary -4, GPR151 activ -6, FBW7 activator 0 and TEAD-YAP block 69*.
Screening CN(C)c1ccc(C(=O)N2N=C(C(F)F)CC2(O)C(F)F)cc1 (stereo unspecified) returned MITF primary -1, GPR151 activ -1, FBW7 activator 0 and TEAD-YAP block -6.
For O=c1c(O[C@@H]2O[C@H](CO)[C@@H](O)[C@H](O)[C@H]2O)c(-c2ccc(O)c(O)c2)oc2cc(O)cc(O)c12 the results were MITF primary 61*, GPR151 activ 1, FBW7 activator 0 and TEAD-YAP block -2.
Screening COc1cccc(CN2C[C@@H]3C[C@@H](c4ccc(N(C)C)cc4)N4CCC[C@@]34C2=O)c1 returned MITF primary 8, GPR151 activ 2, FBW7 activator 0 and TEAD-YAP block 3.
`COc1cc(/C=C/C(=O)NCc2ccccn2)cc(OC)c1OC` gave MITF primary -5, GPR151 activ -1, FBW7 activator 0 and TEAD-YAP block -7.
For COc1ccc(NC(=O)CN2C(=O)C(C)Oc3ccc(C)cc32)cc1 (stereo unspecified) the results were MITF primary 23, GPR151 activ -1, FBW7 activator 0 and TEAD-YAP block 5.
`Cc1ccc(CS(=O)Cc2ccc(C(=O)N3CCN(c4ccccc4)CC3)o2)cc1` (stereo unspecified) gave MITF primary 11, GPR151 activ -1, FBW7 activator 1 and TEAD-YAP block 17.
`C(=N\Nc1nnc2c(n1)[nH]c1ccccc12)/c1ccccn1` gave MITF primary 27, GPR151 activ 0, FBW7 activator -2 and TEAD-YAP block 56*.
CCCNc1ccnc2c(-c3ccsc3)cnn12 was read as MITF primary 17, GPR151 activ -1, FBW7 activator 0 and TEAD-YAP block 54*.
Screening CN1CCN(C(CNC(=O)Nc2ccc(F)cc2)c2ccc3c(c2)CCN3C)CC1 (stereo unspecified) returned MITF primary 0, GPR151 activ 0, FBW7 activator 0 and TEAD-YAP block 1.
Screening O=C(O)C1CCCCC1C(=O)Nc1ccc2c(c1)OCCO2 (stereo unspecified) returned MITF primary 19, GPR151 activ -1, FBW7 activator 0 and TEAD-YAP block 62*.
`COc1cc(OC)cc(C(=O)NCc2ccc(S(N)(=O)=O)cc2)c1` gave MITF primary 21, GPR151 activ -2, FBW7 activator 0 and TEAD-YAP block 6.
For c1cnc(Nc2nc(Nc3ccc(N4CCOCC4)cc3)c3ncn(-c4ccsc4)c3n2)cn1 the results were MITF primary -8, GPR151 activ 1, FBW7 activator 0 and TEAD-YAP block 46*.
CCCCNC(=O)C1CCN(c2nc3ccc(OC)cc3s2)CC1 was read as MITF primary -3, GPR151 activ -2, FBW7 activator 0 and TEAD-YAP block -18.
For COc1cc(C2C(C#N)=C(N)OC3=C2C(=O)CC(C)(C)C3)ccc1OC(=O)c1cccs1 (stereo unspecified) the results were MITF primary 3, GPR151 activ 1, FBW7 activator 0 and TEAD-YAP block 2.
COc1cc2nc(Nc3ccc(N4CCOCC4)cc3)nc(Nc3ccccc3)c2cc1OC was read as MITF primary 8, GPR151 activ 2, FBW7 activator 0 and TEAD-YAP block 6.
Screening CCOc1ccc(Nc2ncnc3nc[nH]c23)cc1 returned MITF primary 2, GPR151 activ -2, FBW7 activator 0 and TEAD-YAP block 51*.
Screening COc1ccc(N2CCn3c(SCc4cccc(C)c4)nnc32)cc1 returned MITF primary -4, GPR151 activ -1, FBW7 activator 1.9* and TEAD-YAP block 8.
`Cc1cccc(NS(=O)(=O)c2cc(Br)cc3c2N(C(=O)C2CC2)CC3)c1` gave MITF primary 0, GPR151 activ 1, FBW7 activator 0 and TEAD-YAP block 71*.
